# Results filed as inconclusive are left out. Entries that show only a call come without a potency. Activity calls are given as the source filed them. Unless noted, the call rests on the fitted dose curve; in most records, active means well fitted curve in the direction sought with a large enough effect in the repeat runs; inconclusive means weak or mixed curves; inactive means no such curve, though single readings can be large; an effect the other way counts as inactive or inconclusive.
# How the values were obtained:
# [1] = qHTS assay to identify small molecule antagonists of the retinoid acid receptor (RAR) signaling pathway - cell viability counter screen (AID 1159551); further: nearly all actives have a fitted effect of over 35% in size
# Method in brief: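 In this counter screen, the RARE-luciferase line C3RL4 was exposed for 6 h at 37 C and 5% CO2 to compounds with retinol at 1 uM final. Cellular ATP, read by luminescence, served as the viability measure.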
# [2] = qHTS assay to identify small molecule antagonists of the estrogen related receptor (ERR) signaling pathway from Tox21 library - cell viability counter screen (AID 1224834); further: nearly all actives have a fitted effect of over 30% in size
# Method in brief: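 Counter screen run in ERR cells (2,000 cells/well): cells pre-incubated 6 h, then treated with compounds for 17.5 h at 37 C. Fluorescence was read 30 min after CellTiter-Fluor addition.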
# [3] = qHTS assay to identify small molecule agonists of the constitutive androstane receptor (CAR) signaling pathway - cell viability counter screen (AID 1224836); further: series mostly up to about 92 µM; nearly all actives have a fitted effect of over 45% in size
# Method in brief: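 23 h treatment, 37 C, 5% CO2. Cell line: HepG2 stably expressing hCAR with a CYP2B6-2.2kb construct. Co-treatment: PK11195, 0.75 uM final. Read-out: CellTiter-Fluor fluorescence intensity.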
# [4] = qHTS assay to identify small molecule antagonists of the constitutive androstane receptor (CAR) signaling pathway - cell viability counter screen (AID 1224837); further: series mostly up to about 92 µM; nearly all actives have a fitted effect of over 45% in size
# Method in brief: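 CITCO at 50 nM final was added alongside compounds (15 concentrations) to double-stable hCAR/CYP2B6-2.2kb HepG2 cells. Following 23 hr at 37 C, cell viability was quantified by CellTiter-Fluor fluorescence intensity.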
# [5] = qHTS assay to identify small molecule antagonists of the estrogen related receptor signaling pathway with the pleiotropic PPARgamma coactivator (PGC) from Tox21 10K library - cell viability counter screen (AID 1224840; active means well fitted cell-killing curve with a large enough effect in the repeat runs, not every such curve was filed as active; further: nearly all actives have a fitted effect of over 40% in size)
# Method in brief: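 Readout: fluorescence intensity from CellTiter-Fluor after 30 min at 37 C/5% CO2. Preceded by 17.5 h treatment of PGC/ERR cells with DMSO-dissolved compounds, added 6 h post-seeding.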
# [6] = qHTS assay to identify small molecule antagonists of the estrogen related receptor signaling pathway with the pleiotropic PPARgamma coactivator (PGC) from Tox21 10K library (AID 1224841; call rule not given here; further: actives are mostly falling curves and most rising ones were filed inactive; nearly all actives have a fitted effect of over 50% in size; further: potency means the concentration at half of the fitted maximal effect)
# Method in brief: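 One-Glo luminescence, measured after half an hour at room temperature, quantified reporter output of PGC/ERR cells. These had been plated at 2,000 per well, incubated 6 h, dosed with compounds in DMSO, then kept 18 h at 37 C.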
# [7] = qHTS assay to identify small molecule agonists of the estrogen related receptor signaling pathway with the pleiotropic PPARgamma coactivator (PGC) from Tox21 10K library (AID 1224842); further: nearly all actives have a fitted effect of over 15% in size
# Method in brief: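 PGC/ERR reporter cells (NTP line) were seeded 2,000 per well, rested 6 h at 37 C/5% CO2, then pin-dosed with compounds in DMSO for 18 h at 37 C; luciferase read by One-Glo luminescence after 30 min at room temperature.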
# [8] = qHTS assay to identify small molecule antagonists of the retinoic acid receptor (RAR) signaling pathway (AID 1159552; further: nearly all actives have a fitted effect of over 50% in size)
# Method in brief: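 Test chemicals and DMSO controls were pin-transferred onto C3RL4 cells a day after seeding; retinol (1 uM final) followed at once. Luminescent reporter output was quantified after 6 hr of co-incubation and 30 min with detection reagent.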
# [9] = qHTS assay to identify small molecule agonists of the retinoic acid receptor (RAR) signaling pathway (AID 1159553)
# Method in brief: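 In this cell-based screen, 1,000 C3RL4 cells per well were cultured overnight, dosed with test chemicals in DMSO for 6 hr, and assessed for RARE luciferase luminescence.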
# [10] = molecular target: Luciferin 4-monooxygenase (Photinus pyralis) (UniProt P08659); assay: qHTS assay to identify small molecule inhibitors of firefly luciferase (AID 1224835); further: series mostly up to about 120 µM; nearly all actives have a fitted effect of over 25% in size
# Sequence of Luciferin 4-monooxygenase (Photinus pyralis) (P08659 whole entry, looked up): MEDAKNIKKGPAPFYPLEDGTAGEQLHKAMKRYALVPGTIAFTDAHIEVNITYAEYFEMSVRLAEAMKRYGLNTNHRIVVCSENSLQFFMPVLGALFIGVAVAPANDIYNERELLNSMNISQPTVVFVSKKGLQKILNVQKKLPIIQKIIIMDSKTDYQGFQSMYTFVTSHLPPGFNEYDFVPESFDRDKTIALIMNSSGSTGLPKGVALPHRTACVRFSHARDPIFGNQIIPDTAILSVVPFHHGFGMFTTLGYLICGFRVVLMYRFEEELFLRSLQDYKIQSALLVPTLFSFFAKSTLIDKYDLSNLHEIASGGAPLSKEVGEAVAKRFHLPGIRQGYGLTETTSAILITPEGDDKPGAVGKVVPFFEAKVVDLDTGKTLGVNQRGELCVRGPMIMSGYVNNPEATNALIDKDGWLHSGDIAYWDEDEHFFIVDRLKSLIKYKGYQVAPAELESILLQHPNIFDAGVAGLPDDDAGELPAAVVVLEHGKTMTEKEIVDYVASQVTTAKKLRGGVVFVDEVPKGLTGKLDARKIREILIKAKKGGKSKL
# Method in brief: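 Quantitative HTS format; KM concentrations of both substrates. Purified P. pyralis FLuc activity quantified from luminescence images.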
# [11] = molecular target: Nuclear receptor subfamily 1 group I member 3 (Homo sapiens) (UniProt Q14994); assay: qHTS assay to identify small molecule agonists of the constitutive androstane receptor (CAR) signaling pathway (AID 1224839); further: series mostly up to about 92 µM; nearly all actives have a fitted effect of over 15% in size
# Sequence of Nuclear receptor subfamily 1 group I member 3 (Homo sapiens) (Q14994 whole entry, looked up): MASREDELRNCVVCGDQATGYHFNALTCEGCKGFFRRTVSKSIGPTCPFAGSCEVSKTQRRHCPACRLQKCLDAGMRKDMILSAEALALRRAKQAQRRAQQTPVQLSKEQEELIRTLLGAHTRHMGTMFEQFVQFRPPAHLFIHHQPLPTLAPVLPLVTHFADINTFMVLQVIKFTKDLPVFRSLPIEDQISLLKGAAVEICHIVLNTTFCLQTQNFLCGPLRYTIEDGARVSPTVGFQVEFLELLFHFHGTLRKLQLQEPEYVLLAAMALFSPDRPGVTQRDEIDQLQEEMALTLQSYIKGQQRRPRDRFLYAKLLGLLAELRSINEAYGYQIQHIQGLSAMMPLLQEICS
# Method in brief: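 Compounds tested at 15 concentrations on HepG2 cells stably harbouring hCAR and CYP2B6-2.2kb reporter constructs, co-treated with PK11195 (0.75 uM final), 24 h at 37 C; luminescent reporter signal quantified.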
# [12] = qHTS assay to identify small molecule agonists of the RXR signaling pathway - cell viability counter screen (AID 1159529); further: series mostly up to about 77 µM; nearly all actives have a fitted effect of over 50% in size
# Method in brief: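 Compounds dissolved in DMSO were pinned onto HEK 293T cells carrying a beta-lactamase reporter under RXR-alpha control and incubated 16 hr. Cytotoxicity was then quantified by CellTiter-Glo luminescence.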
# [13] = qHTS assay to identify small molecule antagonists of the estrogen related receptor (ERR) signaling pathway - cell viability counter screen (AID 1224818); further: series mostly up to about 46 µM
# Method in brief: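 Viability of ERR cells, CellTiter-Fluor fluorescence; 17.5 h compound exposure at 37 C, DMSO vehicle; 30 min reagent incubation at 37 C/5% CO2.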
# [14] = qHTS assay to identify small molecule antagonists of the estrogen related receptor signaling pathway with the pleiotropic PPARgamma coactivator (PGC) cell viability counter screen (AID 1224822; further: series mostly up to about 46 µM)
# Method in brief: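 17.5 h compound treatment of PGC/ERR cells at 37 C; readout CellTiter-Fluor fluorescence; run alongside the PGC/ERR antagonist screen to flag cytotoxic compounds.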
# [15] = molecular target: Nuclear receptor subfamily 1 group I member 3 (Homo sapiens) (UniProt Q14994); assay: qHTS assay to identify small molecule antagonists of the constitutive androstane receptor (CAR) signaling pathway (AID 1224838); further: nearly all actives have a fitted effect of over 40% in size
# Method in brief: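 Inhibition of CITCO-driven (50 nM final) CYP2B6 reporter expression is measured in HepG2 cells stably carrying hCAR. Fifteen compound concentrations are applied for 24 h at 37 C, followed by luciferase luminescence.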
structure (smiles),measurement,setting,value
ICCc1ccccc1,outcome,[1],inactive
same,Potency,[2],inactive
same,Potency,[3],inactive
same,Potency,[4],inactive
same,Potency,[5],inactive
same,Potency,[6],inactive
same,Potency,[7],inactive
CCCCCCCCCCCCCCCCOP(=O)([O-])OCC[N+](C)(C)C,outcome,[1],inactive
same,Potency,[8],inactive
same,Potency,[9],inactive
same,Potency,[2],inactive
same,Potency,[10],inactive
same,Potency,[3],inactive
same,Potency,[4],inactive
same,Potency,[11],inactive
same,Potency,[5],inactive
same,Potency,[6],inactive
Cc1nc(N)nc(N)c1-c1ccc(Cl)c(Cl)c1,outcome,[1],inactive
same,Potency,[8],inactive
same,Potency,[9],inactive
same,Potency,[10],inactive
same,Potency,[3],inactive
same,Potency,[6],0.841 µM (active)
same,Potency,[7],inactive
NC1=NCC2c3ccccc3Cc3ccccc3N12 (configuration not stated),Potency,[12],inactive
same,outcome,[13],inactive
same,outcome,[14],inactive
same,Potency,[2],inactive
same,Potency,[3],inactive
same,Potency,[4],inactive
same,Potency,[15],inactive
same,Potency,[11],inactive
same,Potency,[5],inactive
CCc1cc2cc(OC)c(OC)cc2c(Cc2ccccc2)n1,Potency,[12],inactive
same,Potency,[9],inactive
same,Potency,[10],inactive
same,Potency,[3],inactive
same,Potency,[4],inactive
same,Potency,[15],inactive
same,Potency,[5],inactive
same,Potency,[6],inactive
same,Potency,[7],inactive
CCCCOc1cc(C(=O)NCCN(CC)CC)c2ccccc2n1,outcome,[1],inactive
same,Potency,[8],inactive
same,Potency,[9],inactive
same,Potency,[10],inactive
same,Potency,[5],inactive
C=CC(C)(O)CC/C=C(\C)CCC=C(C)C (configuration not stated),Potency,[12],inactive
same,Potency,[2],inactive
same,Potency,[3],inactive
same,Potency,[4],inactive
same,Potency,[5],inactive
CC(C)NC[C@@H](O)COc1cccc2ccccc12,Potency,[8],inactive
same,Potency,[9],inactive
same,Potency,[2],inactive
same,Potency,[3],inactive
same,Potency,[4],inactive
same,Potency,[15],inactive
same,Potency,[11],inactive
same,Potency,[5],inactive
CN(CC1(C)CCCO1)S(=O)(=O)c1ccc(Cl)c(S(N)(=O)=O)c1 (configuration not stated),Potency,[12],inactive
same,Potency,[8],inactive
same,Potency,[9],inactive
same,Potency,[10],inactive
same,Potency,[3],inactive
same,Potency,[4],inactive
same,Potency,[5],inactive
CCOc1ccccc1N,Potency,[12],inactive
same,Potency,[8],inactive
same,Potency,[9],inactive
same,Potency,[10],inactive
same,Potency,[15],inactive
same,Potency,[5],inactive
same,Potency,[6],15.2 µM (active)
same,Potency,[7],inactive
CC(C)C1=CC2=CC[C@@H]3[C@](C)(CCC[C@@]3(C)C(=O)O)[C@H]2CC1,Potency,[8],inactive
same,Potency,[9],inactive
same,Potency,[3],inactive
same,Potency,[4],inactive
same,Potency,[15],inactive
same,Potency,[11],inactive
same,Potency,[5],inactive

# Source: PubChem BioAssay (Tox21)
